Inconclusive results are not listed. The source made the active and inactive calls. The call rests on the fitted dose curve; in most records, active means well fitted curve in the direction sought with a large enough effect; inconclusive means small, poorly fitted or top-dose-only effect, or another doubt; inactive means no such curve, though single readings can be large; an effect the other way counts as inactive or inconclusive.
Columns and labels:
[1] = Quantitative High-Throughput drug screen in 47 multiple myeloma cell lines against the NCATS MIPE library collection: KHM11_PLB cell viability assay (AID 1918962); further: nearly all actives have a fitted effect of over 35% in size
In short: (§1)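 qHTS of the MIPE 4.0 collection: 500 myeloma cells/well, 48 h drug exposure at 37C in 5% CO2, then CellTiter-Glo for 5 min at room temperature before luminescence reading.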

[2] = Quantitative High-Throughput drug screen in 47 multiple myeloma cell lines against the NCATS MIPE library collection: JIM3_ECACC cell viability assay (AID 1918963; further: nearly all actives have a fitted effect of over 35% in size)
In short: as §1

[3] = Quantitative High-Throughput drug screen in 47 multiple myeloma cell lines against the NCATS MIPE library collection: JIM1_ECACC cell viability assay (AID 1918964)
In short: (§2)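 Primary qHTS used for cherry-picking: cells at 500/well, library compounds for 48 h (37C, 5% CO2), luminescent ATP assay.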

[4] = Quantitative High-Throughput drug screen in 47 multiple myeloma cell lines against the NCATS MIPE library collection: INA6_PLB cell viability assay (AID 1918965; further: nearly all actives have a fitted effect of over 55% in size)
In short: (§3)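 Luminescent ATP measurement with CellTiter-Glo gives viability, scaled between DMSO-only wells (100%) and media-only wells (0%). Cells, 500 per well, faced library compounds for 48 hours at 37C.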

[5] = Quantitative High-Throughput drug screen in 47 multiple myeloma cell lines against the NCATS MIPE library collection: JJN3_DSMZ cell viability assay (AID 1918966; further: nearly all actives have a fitted effect of over 50% in size)
In short: as §2

[6] = Quantitative High-Throughput drug screen in 47 multiple myeloma cell lines against the NCATS MIPE library collection: Karpas25_ECACC cell viability assay (AID 1918968; further: nearly all actives have a fitted effect of over 35% in size)
In short: as §2

[7] = Quantitative High-Throughput drug screen in 47 multiple myeloma cell lines against the NCATS MIPE library collection: KMS27_JCRB cell viability assay (AID 1918970); further: nearly all actives have a fitted effect of over 30% in size
In short: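 Each line is seeded at 500 cells per well and treated with library compounds for 48 hours under 37 °C, 5% CO2. CellTiter-Glo is then added for 5 min at room temperature before median relative luminescence is recorded.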

[8] = Quantitative High-Throughput drug screen in 47 multiple myeloma cell lines against the NCATS MIPE library collection: KMS12PE_JCRB cell viability assay (AID 1918972); further: nearly all actives have a fitted effect of over 30% in size
In short: as §3

[9] = Quantitative High-Throughput drug screen in 47 multiple myeloma cell lines against the NCATS MIPE library collection: KMS20_JCRB cell viability assay (AID 1918973); further: nearly all actives have a fitted effect of over 45% in size
In short: as §2

[10] = Quantitative High-Throughput drug screen in 47 multiple myeloma cell lines against the NCATS MIPE library collection: KMS26_JCRB cell viability assay (AID 1918975); further: nearly all actives have a fitted effect of over 45% in size
In short: (§4)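 Myeloma cells (500 per well) were exposed to MIPE 4.0 compounds by pin transfer and incubated 48 hours at 37C, 5% CO2. Viability was read as ATP by CellTiter-Glo luminescence, normalised to DMSO (100%) and media-only (0%) wells.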

[11] = Quantitative High-Throughput drug screen in 47 multiple myeloma cell lines against the NCATS MIPE library collection: MMM1_PLB cell viability assay (AID 1918976); further: nearly all actives have a fitted effect of over 35% in size
In short: (§5)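 qHTS format: cells plated (500/well), pin-dosed with MIPE 4.0 compounds, kept 48 h at 37 °C. Readout was CellTiter-Glo luminescence, median RLU.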

[12] = Quantitative High-Throughput drug screen in 47 multiple myeloma cell lines against the NCATS MIPE library collection: MOLP8_DSMZ cell viability assay (AID 1918977); further: nearly all actives have a fitted effect of over 45% in size
In short: as §5

[13] = Quantitative High-Throughput drug screen in 47 multiple myeloma cell lines against the NCATS MIPE library collection: NCIH929_DSMZ cell viability assay (AID 1918978); further: nearly all actives have a fitted effect of over 35% in size
In short: as §5

[14] = Quantitative High-Throughput drug screen in 47 multiple myeloma cell lines against the NCATS MIPE library collection: MM1S_ATCC cell viability assay (AID 1918980); further: nearly all actives have a fitted effect of over 45% in size
In short: as §5

[15] = Quantitative High-Throughput drug screen in 47 multiple myeloma cell lines against the NCATS MIPE library collection: MM1R_ATCC cell viability assay (AID 1918981); further: nearly all actives have a fitted effect of over 35% in size
In short: as §5

[16] = Quantitative High-Throughput drug screen in 47 multiple myeloma cell lines against the NCATS MIPE library collection: H1112_PLB cell viability assay (AID 1918967; further: nearly all actives have a fitted effect of over 30% in size)
In short: as §2

[17] = Quantitative High-Throughput drug screen in 47 multiple myeloma cell lines against the NCATS MIPE library collection: KMS12BM_JCRB cell viability assay (AID 1918971); further: nearly all actives have a fitted effect of over 35% in size
In short: as §4

[18] = Quantitative High-Throughput drug screen in 47 multiple myeloma cell lines against the NCATS MIPE library collection: OCIMY1_PLB cell viability assay (AID 1918979); further: nearly all actives have a fitted effect of over 35% in size
In short: as §5

[19] = Quantitative High-Throughput drug screen in 47 multiple myeloma cell lines against the NCATS MIPE library collection: KMS21BM_JCRB cell viability assay (AID 1918974); details: ATP luminescence, 48 h; viability: at 45.8 µM (top of the series) unless noted
In short: as §2

[20] = Quantitative High-Throughput drug screen in 47 multiple myeloma cell lines against the NCATS MIPE library collection: LP1_DSMZ cell viability assay (AID 1918982); further: nearly all actives have a fitted effect of over 35% in size
In short: as §5
Potency means the concentration at half of the fitted maximal effect.

Cc1cc(Nc2cc(N3CCN(C)CC3)nc(Sc3ccc(NC(=O)C4CC4)cc3)n2)n[nH]1
Potency [1]: 1.32 µM (active)
Potency [2]: 5.26 µM (active)
Potency [3]: 6.62 µM (active)
Potency [4]: 16.6 µM (active)
Potency [5]: 16.6 µM (active)
Potency [6]: 18.7 µM (active)
Potency [7]: 0.0118 µM (active)
Potency [8]: 0.166 µM (active)
Potency [9]: 4.69 µM (active)
Potency [10]: 14.8 µM (active)
Potency [11]: 10.5 µM (active)
Potency [12]: 5.9 µM (active)
Potency [13]: 5.9 µM (active)
Potency [14]: 13.2 µM (active)
Potency [15]: 16.6 µM (active)

CC(=O)OCC(=O)[C@@]1(O)[C@H](C)C[C@H]2[C@@H]3C=C(C)C4=Cc5c(cnn5-c5ccccc5)C[C@]4(C)[C@@H]3[C@@H](O)C[C@@]21C
Potency [1]: 16.6 µM (active)
Potency [2]: 9.35 µM (active)
Potency [3]: 9.35 µM (active)
Potency [4]: 5.26 µM (active)
Potency [5]: 9.35 µM (active)
Potency [16]: 10.5 µM (active)
Potency [17]: 16.6 µM (active)
Potency [8]: 8.33 µM (active)
Potency [10]: 10.5 µM (active)
Potency [11]: 16.6 µM (active)
Potency [13]: 8.33 µM (active)
Potency [18]: 9.35 µM (active)
Potency [14]: 0.0132 µM (active)
Potency [15]: 9.35 µM (active)

CN1CCC(CNc2ccc3ncc(-c4cccc(OC(F)(F)F)c4)n3n2)CC1
Potency [1]: 6.62 µM (active)
Potency [2]: 9.35 µM (active)
Potency [3]: 8.33 µM (active)
Potency [4]: 4.69 µM (active)
Potency [16]: 8.33 µM (active)
Potency [7]: 14.8 µM (active)
Potency [17]: 20.9 µM (active)
Potency [8]: 7.43 µM (active)
Potency [9]: 3.32 µM (active)
Potency [19]: 9.35 µM (active)
Potency [10]: 18.7 µM (active)
Potency [11]: 18.7 µM (active)
Potency [12]: 18.7 µM (active)
Potency [13]: 7.43 µM (active)
Potency [18]: 20.9 µM (active)
Potency [14]: 7.43 µM (active)
Potency [15]: 20.9 µM (active)
Potency [20]: 26.4 µM (active)

Cc1cc(Nc2nc(N[C@@H](C)c3ccc(F)cc3)c(C#N)cc2F)n[nH]1
Potency [1]: 8.33 µM (active)
Potency [2]: 3.72 µM (active)
Potency [3]: 0.296 µM (active)
Potency [4]: 0.372 µM (active)
Potency [6]: 1.48 µM (active)
Potency [7]: 0.935 µM (active)
Potency [8]: 0.935 µM (active)
Potency [9]: 5.26 µM (active)
Potency [10]: 8.33 µM (active)
Potency [11]: 6.62 µM (active)
Potency [13]: 13.2 µM (active)
Potency [14]: 20.9 µM (active)

CN1CCN(c2cc(C(=O)Nc3ccc4c(c3)-c3c(c(C(N)=O)nn3-c3ccc(F)cc3)CC4)c(Cl)cn2)CC1
Potency [1]: 5.9 µM (active)
Potency [2]: 6.62 µM (active)
Potency [3]: 8.33 µM (active)
Potency [4]: 1.05 µM (active)
Potency [5]: 0.235 µM (active)
Potency [7]: 7.43 µM (active)
Potency [8]: 20.9 µM (active)
Potency [9]: 2.96 µM (active)
Potency [10]: 10.5 µM (active)
Potency [12]: 26.4 µM (active)
Potency [13]: 0.743 µM (active)
Potency [18]: 26.4 µM (active)
Potency [14]: 3.32 µM (active)
Potency [15]: 20.9 µM (active)
Potency [20]: 23.5 µM (active)

Nc1ncnc2c1c(-c1cccc(OCc3ccccc3)c1)cn2C1CC(CN2CCCC2)C1 (configuration not stated)
Potency [1]: 5.26 µM (active)
Potency [2]: 0.0833 µM (active)
Potency [3]: 0.296 µM (active)
Potency [4]: 6.62 µM (active)
Potency [5]: 5.9 µM (active)
Potency [6]: 0.148 µM (active)
Potency [7]: 18.7 µM (active)
Potency [17]: 23.5 µM (active)
Potency [8]: 9.35 µM (active)
Potency [9]: 0.132 µM (active)
Potency [10]: 4.69 µM (active)
Potency [11]: 1.05 µM (active)
Potency [12]: 16.6 µM (active)
Potency [13]: 0.0833 µM (active)
Potency [18]: 10.5 µM (active)
Potency [14]: 1.87 µM (active)
Potency [15]: 1.66 µM (active)
Potency [20]: 5.9 µM (active)

O=C(CCCCCCNC(=O)c1cnc(N(c2ccccc2)c2ccccc2)nc1)NO
Potency [1]: 10.5 µM (active)
Potency [2]: 16.6 µM (active)
Potency [3]: 4.69 µM (active)
Potency [4]: 2.64 µM (active)
Potency [5]: 4.18 µM (active)
Potency [6]: 4.18 µM (active)
Potency [7]: 5.26 µM (active)
Potency [17]: 2.96 µM (active)
Potency [8]: 5.9 µM (active)
Potency [9]: 8.33 µM (active)
Potency [10]: 5.26 µM (active)
Potency [11]: 5.26 µM (active)
Potency [12]: 4.18 µM (active)
Potency [13]: 5.9 µM (active)
Potency [18]: 13.2 µM (active)
Potency [14]: 6.62 µM (active)
Potency [15]: 3.72 µM (active)
Potency [20]: 5.9 µM (active)

CC=C1NC(=O)[C@H]2CSSCCC=C[C@H](CC(=O)N[C@H](C(C)C)C(=O)N2)OC(=O)[C@H](C(C)C)NC1=O
Potency [1]: 0.0166 µM (active)
Potency [2]: 0.0469 µM (active)
Potency [3]: 0.0093 µM (active)
Potency [4]: 0.0132 µM (active)
Potency [5]: 0.0418 µM (active)
Potency [7]: 0.001 µM (active)
Potency [17]: 0.0105 µM (active)
Potency [9]: 0.0209 µM (active)
Potency [11]: 0.935 µM (active)
Potency [12]: 0.0132 µM (active)
Potency [13]: 0.0526 µM (active)
Potency [18]: 0.118 µM (active)
Potency [14]: 0.0332 µM (active)
Potency [20]: 0.0118 µM (active)

C[C@H]1C[C@@H]2[C@@H]([C@@H](O)C[C@@]3(C)[C@H]2CC[C@]3(O)C(=O)CO)[C@@]2(C)C=CC(=O)C=C12
Potency [1]: inactive
Potency [2]: inactive
Potency [3]: inactive
Potency [5]: inactive
Potency [17]: inactive
Potency [8]: inactive
Potency [10]: inactive
Potency [11]: inactive
Potency [13]: inactive
Potency [18]: inactive
Potency [15]: inactive
Potency [20]: 0.0833 µM (active)

Cc1ccc(C(=O)Nc2cccc(C(F)(F)F)c2)cc1-c1ccc2nc(NCCN3CCOCC3)ncc2c1
Potency [1]: 0.743 µM (active)
Potency [2]: 13.2 µM (active)
Potency [3]: 1.05 µM (active)
Potency [5]: 16.6 µM (active)
Potency [6]: 5.26 µM (active)
Potency [7]: 2.96 µM (active)
Potency [17]: 8.33 µM (active)
Potency [8]: 2.64 µM (active)
Potency [9]: 1.66 µM (active)
Potency [19]: 1.66 µM (active)
Potency [11]: 14.8 µM (active)
Potency [12]: 3.32 µM (active)
Potency [13]: 5.26 µM (active)
Potency [18]: 18.7 µM (active)
Potency [14]: 16.6 µM (active)
Potency [20]: 18.7 µM (active)
